The text below walks through data of ChEMBL document CHEMBL1201862, “PubChem BioAssay data set” (2004).

The whole screen tested about 53,000 sequences, of which about 4,900 (9.2%) were called active. Cut-off read from the data, not from the text of the source: active = GI50 up to about 1.1 µM and inactive = higher. The full list was thinned out, with actives kept by preference. Measured potencies and affinities stand elsewhere.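 Interpolation was linear, between the two tested concentrations surrounding the appropriate level; five concentrations were tested over 48 hours in 96-well plates. GI50: concentration for 50% inhibition of growth.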

The test system of the assay is NCI-H522. The assay is described as follows: NCI tumour cell line growth inhibition, 48 h.
Take CISPLATIN, CHEMBL11359: the GI50 was determined as 2030 nM. “cis-Bis[[(trimethylsilyl)methyl]amino]tetrachloroplatinum(IV), CHEMBL2146191” yielded a GI50 of 8220 nM. Substance “[Bis(aminomethyl)tetramethylenesilane]tetrachloropaltinum(IV), CHEMBL2146189” came in with a GI50 of 2180 nM.

In turn, “[Bis(aminomethyl)pentamethylenesilane]tetrachloropaltinum(IV), CHEMBL2146204” had a GI50 of 776 nM.

For “[Bis(aminomethyl)dimethylsilane]dichloroplatinum (II), CHEMBL2146201”, the GI50 was found to be 4940 nM. With “[Bis(aminomethyl)diethylsilane]tetrachloroplatinum(IV), CHEMBL2146203”, the GI50 worked out at 2650 nM.

“[Bis(aminomethyl)tetramethylenesilane]dichloropaltinum(II), CHEMBL2146205” had a GI50 of 7620 nM. The figure for “mu-(1,7-nanodiamine-N,N')bis-(cis-aminedichloroplatimum (II)), CHEMBL2146215” is 7940 nM. The figure for “[Bis(aminomethyl)pentamethylenesilane]dichloropaltinum(II), CHEMBL2146202” is 1520 nM; for “[Bis(aminomethyl)dimethylsilane]tetrachloroplatinum(IV), CHEMBL2146190” it is 1830 nM.
